KKLEB cytotox – counter-screen for CF NF-kB inhibitors: cytotoxicity; KKLEB CF airway cells viability, ATPlite luminescence, overnight; active compounds read low; cells stimulated with P. aeruginosa culture filtrate; activity change (cytotoxicity), % at 5 µM; 360,000 tested, 0.36% active; AID 602141;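 active = corrected activity change at or below -50% at 5 µM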
Peg3 promoter – inhibitors of Peg3 promoter; 360,000 tested, 1.7% active; inhibition, % at 20 µM; HeLa PEG-Prom luciferase reporter, luminescence, overnight;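 active = inhibition of at least 50% at 20 µM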
HIF-2a block – blocks HIF-2a reporter activity; 786-0 RCC cells HIF-2a reporter, luciferase luminescence, overnight; inhibition, % at 18.8 µM; 360,000 tested, 0.72% active;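 active = inhibition of the luminescence signal of 40% or more relative to plate controls, in a single-dose primary screen at 18.75 µM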
Shn3 inh set2 – reduces Shn3 3'UTR luciferase signal in osteoblasts. Clone20 osteoblast Shn3 3'UTR firefly luciferase, 24 h. inhibition, % at 12.5 µM. 360,000 tested, 0.52% active;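 active = mean inhibition of at least 75% with every replicate also reaching 75%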;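 note: 0% = median of neutral control wells and 100% = pilot-screen positive control compound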
CF NFkB block – cystic fibrosis NF-kB activation inhibition; KKLEB NF-kB-GFP reporter, PAF-induced, GFP fluorescence overnight; inhibition, % at 5 µM; 360,000 tested, 0.86% active;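 active = at least 50% inhibition at 5 µM, scaled per plate between neutral and stimulator controls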;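 note: PAF is a Pseudomonas aeruginosa culture filtrate used as stimulus; plate controls were PAF-stimulated DMSO wells for no effect and unstimulated DMSO wells for full effect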
TRPM1 prom inh – MITF TRPM1 promoter inhibition in SK-MEL-5 cells. inhibition, % at 12.5 µM. AID 488899. SK-MEL-5 TRPM1 promoter luciferase, 24 h. 330,000 tested, 0.83% active;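 active = mean inhibition across replicates of 60% or more, whatever share of single replicates reaches that level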
CF NFkB inh conf – confirmation of cystic fibrosis induced NF-kB inhibitors. shares compounds with CF NFkB block. KKLEB CF airway cells, PAF-induced NF-kB-GFP fluorescence, overnight. inhibition, % at 5 µM. 1,300 tested, 64% active. AID 602472; in the data active = inhibition above about 40%;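 note: stimulus PAF is a Pseudomonas aeruginosa filtrate and not platelet activating factor; plate controls were DMSO wells with stimulus for no effect and unstimulated DMSO wells for full effect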
Active calls of the source: *; i = inactive; ? = inconclusive; · = no result given. In the library only some 2.7% were active in any assay of this set; here they are far more common.

SMILES | KKLEB cytotox | Peg3 promoter | HIF-2a block | Shn3 inh set2 | CF NFkB block | TRPM1 prom inh | CF NFkB inh conf
CCCCOC(=O)/C=C\C(=O)NC(N)=O | -10.3 | 11.3 | 31.7 | 38.5 | 56.8* | 2.3 | -15.2
C=Cc1ccc(CC2(C)C(=O)Nc3ccc(-c4cccnc4)cc32)cc1 (centres undefined) | -25.2 | 31.6 | 20.2 | 26.7 | 74.4* | · | 86.7*
O=C(Nc1ccc(Cl)cc1)Nc1cc([N+](=O)[O-])ccc1F | 1.9 | -8.1 | 5.7 | 19.1 | -9.0 | -21.5 | ·
CC(C)(C)[C@@H]1COC(=O)[C@@H](Cc2ccc(F)cc2)C/C=C\C[C@H](CC(=O)N(CCO)Cc2ccccc2)C(=O)N1 | 24.3 | 27.0 | 20.7 | 1.0 | -13.6 | -5.2 | ·
COc1ccc(OC)c(-c2cc(C(=O)Nc3ccccc3C(N)=O)c3ccccc3n2)c1 | -19.2 | 54.1* | 13.4 | 18.2 | 79.6* | · | 23.6
COc1ccccc1-c1n[nH]nc1C1=CC(=O)C[C@H](c2ccc(F)cc2)C1 | -4.5 | 28.0 | 23.1 | 7.2 | 16.0 | · | ·
CCOC(=O)N1CCN(CC(=O)Nc2ccc([N+](=O)[O-])cc2C(=O)Nc2ccccc2F)CC1 | -5.5 | 63.7* | 9.9 | 11.2 | 66.9* | -2.7 | 26.3
Cc1[nH]n(-c2ccccc2)c(=O)c1N=Nc1ccc2c(c1)OCCO2 | -1.0 | -290.9 | -311.1 | -76.5 | -2.0 | -69.0 | ·
Cc1ccnc(NC(=O)CCCOc2cc(=O)n(C)c3ccccc23)c1 | 8.9 | 92.2* | i | -154.9 | 70.6* | 4.9 | 75.8*
Oc1ccccc1C1CC(c2cccs2)=NC(c2ccc(Cl)cc2)N1 (centres undefined) | -40.2 | 17.6 | -46.8 | 16.0 | 64.7* | -1.8 | 10.4
NNC(=O)c1[nH]c2ccc([N+](=O)[O-])cc2c1-c1ccccc1 | 8.6 | 18.7 | 12.8 | -0.2 | -14.3 | · | ·
CC(C)N(c1ccccc1)c1ccc(NC(=O)[C@@H]2O[C@H](CO)[C@H](O)[C@H](O)[C@H]2O)cc1 | -7.7 | 10.1 | 10.0 | -2.8 | 13.7 | · | ·
Cc1cc2c(c(=O)n1Cc1cccnc1)C(Cc1ccccc1)C(C#N)=C(N)O2 (centres undefined) | -12.7 | 7.7 | 24.3 | -2.0 | 58.0* | 7.8 | -35.2
Cc1cccc(NC2=C(NC(=O)c3ccccc3)C(=O)c3ccccc3C2=O)c1 | 2.4 | 8.3 | 2.4 | -41.7 | 7.4 | ? | ·
CCc1nc2ccc(C(=O)N(C)CCCN(C)C)cn2c1N(CC)CCOC | -19.2 | -0.3 | 7.2 | -3.7 | 9.4 | · | ·
Cc1c2ccccc2nc2ccccc12 | 7.3 | -3.1 | -6.1 | 4.6 | -32.2 | 1.3 | ·
Cc1sc2ncnc(N3CCC(C(=O)Nc4nnc(SCc5ccccc5F)s4)CC3)c2c1C | -7.3 | 8.0 | 13.9 | 6.5 | 9.8 | -2.0 | ·
CC(C)C[C@@H](CN1CCCC1CN1C(=S)NC[C@@H]1Cc1ccc(O)cc1)N1C[C@H](Cc2ccc(O)cc2)N(CC2CCCCCC2)C1=S (some centres undefined) | -0.5 | 91.2* | -34.5 | 83.2 | 52.4* | 2.1 | 60.9*
Cc1c(C=O)c(C=O)c(C)n1Cc1ccccc1 | -48.4 | 41.4 | -17.9 | 9.3 | 53.1* | 45.2 | 66.0*
Cc1ccc(S(=O)(=O)CCC(=O)c2ccc(F)cc2)cc1 | -43.6 | 32.0 | 14.6 | 72.8 | 85.2* | 10.8 | 25.9
CC1C(=O)N(Cc2cn(Cc3ccco3)nn2)CCS(=O)(=O)N1Cc1ccc(-c2ccccc2C(F)(F)F)cc1 (centres undefined) | -22.7 | 18.4 | -16.2 | 11.1 | 66.0* | · | 52.1*
COc1ccc(C)c2sc(N(CCN(C)C)C(=O)/C=C/c3cccs3)nc12 | -35.0 | 50.5* | 8.4 | -15.7 | 55.9* | 88.4* | 9.1
CN(C(=O)COc1ccccc1C(=O)NCCOc1ccccc1)c1ccccc1 | -25.6 | 106.3* | -10.4 | 93.7* | 56.9* | 27.5 | 23.2
CC(=O)C1CCC2C3CCC4=CC(=O)CC[C@]4(C)[C@@]3(F)C(O)C[C@]12C (some centres undefined) | 25.8 | 11.8 | 26.6 | 10.8 | 55.6* | -5.3 | -50.2
Cc1ccc(C)c(-n2cc(CNCCCn3cccn3)c(-c3ccccc3)n2)c1 | -21.6 | 10.1 | 7.6 | -3.0 | 9.2 | -1.6 | ·
CC(=O)c1cccc(NC(=O)Nc2cccnc2)c1 | -5.2 | -18.6 | -7.4 | 13.0 | 56.7* | -6.0 | 77.0*
O=C1c2ccccc2C(=O)c2c1ccc(O)c2O | -19.5 | -23.1 | -15.2 | -1.3 | -8.1 | -1.2 | ·
